Test in all cases: PBM; 200 nM protein, PBS
Common to all, as to details: dsDNA, one strand shown

Experiment [1] concerns the target NKX2-5 (Homo sapiens, UniProt P52952 125-210, R139K).
Experiment [2] concerns the target HOXC9 (Homo sapiens, UniProt P31274 178-260, K195R).
Experiment [3] deals with T1, PAX4 (Homo sapiens, UniProt O43316 9-242, R200K).
T1 sequence: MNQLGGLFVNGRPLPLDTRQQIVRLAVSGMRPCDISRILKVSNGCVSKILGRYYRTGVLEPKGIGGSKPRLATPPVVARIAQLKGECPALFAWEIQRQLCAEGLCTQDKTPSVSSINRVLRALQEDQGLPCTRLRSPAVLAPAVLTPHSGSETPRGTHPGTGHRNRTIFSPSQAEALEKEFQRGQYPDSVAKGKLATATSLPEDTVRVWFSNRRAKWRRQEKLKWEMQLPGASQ

Experiment [4] has as its target T2, PAX4 (Homo sapiens, UniProt O43316 9-242).
T2 sequence: T1 sequence with K192R

The target in experiment [5] is HOXA2 (Homo sapiens, UniProt O43364 129-215, R185T).
For experiment [6], the target named is HOXC9 (Homo sapiens, UniProt P31274 178-260).
Experiment [7] concerns the target MSX2 (Homo sapiens, UniProt P35548 130-214, R199I).
For experiment [8], the target named is T3, PAX4 (Homo sapiens, UniProt O43316 9-242, R200Q).
T3 sequence: T1 sequence with K192Q

The target of experiment [9] is HOXC9 (Homo sapiens, UniProt P31274 178-260, R193K).
Experiment [10] deals with HOXA2 (Homo sapiens, UniProt O43364 129-215, R185K).
Experiment [11] concerns the target T4, PAX4 (Homo sapiens, UniProt O43316 9-242, F177V).
T4 sequence: T1 sequence with F169V, K192R

Experiment [12] concerns the target MSX2 (Homo sapiens, UniProt P35548 130-214).
For experiment [13], the target named is T5, PAX4 (Homo sapiens, UniProt O43316 9-242, F177Y).
T5 sequence: T1 sequence with F169Y, K192R

The target in experiment [14] is VAX1 (Homo sapiens, UniProt Q5SQQ9 86-172).
Experiment [15] concerns the target HOXC9 (Homo sapiens, UniProt P31274 178-260, R222W).
In experiment [16] the target is MSX2 (Homo sapiens, UniProt P35548 130-214, F161Y).
Experiment [17] concerns the target VAX1 (Homo sapiens, UniProt Q5SQQ9 86-172, T142I).
Experiment [18] deals with T6, PAX4 (Homo sapiens, UniProt O43316 9-242, R227W).
T6 sequence: T1 sequence with K192R, R219W

Experiment [19] addresses HOXA2 (Homo sapiens, UniProt O43364 129-215, Y150S).
The target of experiment [20] is NKX3-2 (Homo sapiens, UniProt P78367 192-278, P234S).
Experiment [21] concerns the target HOXA2 (Homo sapiens, UniProt O43364 129-215).
Experiment [22] deals with VAX1 (Homo sapiens, UniProt Q5SQQ9 86-172, K157R).
The target in experiment [23] is NKX2-5 (Homo sapiens, UniProt P52952 125-210).
The target in experiment [24] is NKX3-2 (Homo sapiens, UniProt P78367 192-278).
In experiment [25] the target is ALX4 (Homo sapiens, UniProt Q9H161 200-286).
The target of experiment [26] is ALX4 (Homo sapiens, UniProt Q9H161 200-286, Q225E).
Experiment [27] concerns the target HOXB6 (Homo sapiens, UniProt P17509 132-218, K202E).
For experiment [28], the target named is HOXB6 (Homo sapiens, UniProt P17509 132-218).
The target in experiment [29] is T7, NKX2-6 (Homo sapiens, UniProt A6NCS4 118-204, R150C).
T7 sequence: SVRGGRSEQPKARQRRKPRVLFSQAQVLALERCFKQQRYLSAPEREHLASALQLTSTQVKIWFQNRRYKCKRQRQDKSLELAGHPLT

Experiment [30] concerns the target ALX1 (Homo sapiens, UniProt Q15699 118-204, L144V).
For experiment [31], the target named is T8, NKX2-6 (Homo sapiens, UniProt A6NCS4 118-204).
T8 sequence: T7 sequence with C33R

Experiment [32] concerns the target T9, NKX2-4 (Homo sapiens, UniProt Q9H2Z4 175-261, R246Q).
T9 sequence: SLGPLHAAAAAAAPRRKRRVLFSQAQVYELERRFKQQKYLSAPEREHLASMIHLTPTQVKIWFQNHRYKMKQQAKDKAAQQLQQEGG

The target of experiment [33] is T10, NKX2-6 (Homo sapiens, UniProt A6NCS4 118-204, F151L).
T10 sequence: T7 sequence with C33R, F34L

Experiment [34] deals with ALX1 (Homo sapiens, UniProt Q15699 118-204).

Substitutions are numbered along the chain they refer to.

Chain of NKX2-5 (Homo sapiens, UniProt P52952 125-210, R139K) (P52952 125-210 R139K): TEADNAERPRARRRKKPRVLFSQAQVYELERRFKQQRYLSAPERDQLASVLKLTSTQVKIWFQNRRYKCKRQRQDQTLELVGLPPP
Chain of NKX2-5 (Homo sapiens, UniProt P52952 125-210) (P52952 125-210): as the sequence (P52952 125-210 R139K) above, with K15R counted along it
Chain of VAX1 (Homo sapiens, UniProt Q5SQQ9 86-172, T142I) (Q5SQQ9 86-172 T142I): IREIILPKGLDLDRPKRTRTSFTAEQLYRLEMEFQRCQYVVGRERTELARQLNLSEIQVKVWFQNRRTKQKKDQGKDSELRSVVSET
Chain of VAX1 (Homo sapiens, UniProt Q5SQQ9 86-172) (Q5SQQ9 86-172): as the sequence (Q5SQQ9 86-172 T142I) above, with I57T counted along it
Chain of VAX1 (Homo sapiens, UniProt Q5SQQ9 86-172, K157R) (Q5SQQ9 86-172 K157R): as the sequence (Q5SQQ9 86-172 T142I) above, with I57T, K72R counted along it
Chain of NKX3-2 (Homo sapiens, UniProt P78367 192-278) (P78367 192-278): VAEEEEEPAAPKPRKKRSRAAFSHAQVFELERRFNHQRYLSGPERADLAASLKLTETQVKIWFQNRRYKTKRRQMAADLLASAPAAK
Chain of NKX3-2 (Homo sapiens, UniProt P78367 192-278, P234S) (P78367 192-278 P234S): as the sequence (P78367 192-278) above, with P43S counted along it
Chain of HOXB6 (Homo sapiens, UniProt P17509 132-218, K202E) (P17509 132-218 K202E): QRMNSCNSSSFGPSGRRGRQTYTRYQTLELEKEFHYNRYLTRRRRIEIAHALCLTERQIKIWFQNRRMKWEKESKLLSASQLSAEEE
Chain of HOXC9 (Homo sapiens, UniProt P31274 178-260) (P31274 178-260): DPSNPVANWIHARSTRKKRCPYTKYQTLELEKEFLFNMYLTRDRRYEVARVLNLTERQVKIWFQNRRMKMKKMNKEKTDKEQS
Chain of MSX2 (Homo sapiens, UniProt P35548 130-214, R199I) (P35548 130-214 R199I): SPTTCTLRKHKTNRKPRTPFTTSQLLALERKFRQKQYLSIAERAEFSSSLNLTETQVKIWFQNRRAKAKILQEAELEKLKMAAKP
Chain of HOXC9 (Homo sapiens, UniProt P31274 178-260, K195R) (P31274 178-260 K195R): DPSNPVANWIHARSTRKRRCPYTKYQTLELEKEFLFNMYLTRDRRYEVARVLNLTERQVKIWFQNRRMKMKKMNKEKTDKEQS
Chain of ALX1 (Homo sapiens, UniProt Q15699 118-204, L144V) (Q15699 118-204 L144V): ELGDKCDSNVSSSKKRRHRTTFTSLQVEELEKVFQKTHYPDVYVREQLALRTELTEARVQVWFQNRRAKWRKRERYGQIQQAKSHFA
Chain of HOXA2 (Homo sapiens, UniProt O43364 129-215, R185K) (O43364 129-215 R185K): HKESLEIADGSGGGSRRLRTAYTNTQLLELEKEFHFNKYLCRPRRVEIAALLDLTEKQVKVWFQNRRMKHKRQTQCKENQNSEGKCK
Chain of HOXA2 (Homo sapiens, UniProt O43364 129-215, Y150S) (O43364 129-215 Y150S): as the sequence (O43364 129-215 R185K) above, with Y22S, K57R counted along it
Chain of HOXA2 (Homo sapiens, UniProt O43364 129-215) (O43364 129-215): as the sequence (O43364 129-215 R185K) above, with K57R counted along it
Chain of HOXC9 (Homo sapiens, UniProt P31274 178-260, R193K) (P31274 178-260 R193K): as the sequence (P31274 178-260) above, with R16K counted along it
Chain of HOXA2 (Homo sapiens, UniProt O43364 129-215, R185T) (O43364 129-215 R185T): as the sequence (O43364 129-215 R185K) above, with K57T counted along it
Chain of MSX2 (Homo sapiens, UniProt P35548 130-214, F161Y) (P35548 130-214 F161Y): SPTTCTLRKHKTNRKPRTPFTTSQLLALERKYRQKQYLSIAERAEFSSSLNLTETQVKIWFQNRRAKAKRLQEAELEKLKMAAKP
Chain of HOXB6 (Homo sapiens, UniProt P17509 132-218) (P17509 132-218): as the sequence (P17509 132-218 K202E) above, with E71K counted along it
Chain of ALX4 (Homo sapiens, UniProt Q9H161 200-286, Q225E) (Q9H161 200-286 Q225E): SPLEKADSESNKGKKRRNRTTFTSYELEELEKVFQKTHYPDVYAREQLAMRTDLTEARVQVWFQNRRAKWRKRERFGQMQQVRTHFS
Chain of ALX1 (Homo sapiens, UniProt Q15699 118-204) (Q15699 118-204): as the sequence (Q15699 118-204 L144V) above, with V27L counted along it
Chain of ALX4 (Homo sapiens, UniProt Q9H161 200-286) (Q9H161 200-286): as the sequence (Q9H161 200-286 Q225E) above, with E26Q counted along it
Chain of HOXC9 (Homo sapiens, UniProt P31274 178-260, R222W) (P31274 178-260 R222W): as the sequence (P31274 178-260) above, with R45W counted along it
Chain of MSX2 (Homo sapiens, UniProt P35548 130-214) (P35548 130-214): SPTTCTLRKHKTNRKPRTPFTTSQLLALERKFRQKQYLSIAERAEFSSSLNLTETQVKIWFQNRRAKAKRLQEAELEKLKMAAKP

For AGCCCGGG, the binding signal in experiment [1] was 8.84 upbm affinity estimate (log intensity, higher = more binding, comparable within an allelic series); in experiment [2] it was 9.48 upbm affinity estimate (log intensity, higher = more binding, comparable within an allelic series); in experiment [3], 9.12 upbm affinity estimate (log intensity, higher = more binding, comparable within an allelic series); in experiment [4], 8.95 upbm affinity estimate (log intensity, higher = more binding, comparable within an allelic series); in [5], 7.03 upbm affinity estimate (log intensity, higher = more binding, comparable within an allelic series); in [6], 9.82 upbm affinity estimate (log intensity, higher = more binding, comparable within an allelic series). Besides, the binding signal in [7] was 9.38 upbm affinity estimate (log intensity, higher = more binding, comparable within an allelic series); in [8], 9.17 upbm affinity estimate (log intensity, higher = more binding, comparable within an allelic series); in experiment [9] it was 9.63 upbm affinity estimate (log intensity, higher = more binding, comparable within an allelic series); in experiment [10], 10.2 upbm affinity estimate (log intensity, higher = more binding, comparable within an allelic series); in [11] it was 9.12 upbm affinity estimate (log intensity, higher = more binding, comparable within an allelic series); in experiment [12], 9.25 upbm affinity estimate (log intensity, higher = more binding, comparable within an allelic series). The binding signal in experiment [13] is 9.07 upbm affinity estimate (log intensity, higher = more binding, comparable within an allelic series); in [14] it was 6.75 upbm affinity estimate (log intensity, higher = more binding, comparable within an allelic series); in experiment [15], 9.71 upbm affinity estimate (log intensity, higher = more binding, comparable within an allelic series); in experiment [16], 9.37 upbm affinity estimate (log intensity, higher = more binding, comparable within an allelic series); in experiment [17], 6.9 upbm affinity estimate (log intensity, higher = more binding, comparable within an allelic series); in [18] it was 9.13 upbm affinity estimate (log intensity, higher = more binding, comparable within an allelic series). Further, the binding signal in experiment [19] was 10.4 upbm affinity estimate (log intensity, higher = more binding, comparable within an allelic series); in experiment [20] it was 10.4 upbm affinity estimate (log intensity, higher = more binding, comparable within an allelic series); in experiment [21], 7.06 upbm affinity estimate (log intensity, higher = more binding, comparable within an allelic series); in experiment [22], 6.72 upbm affinity estimate (log intensity, higher = more binding, comparable within an allelic series); in experiment [23], 8.8 upbm affinity estimate (log intensity, higher = more binding, comparable within an allelic series); in experiment [24], 10.3 upbm affinity estimate (log intensity, higher = more binding, comparable within an allelic series).
In the case of GCGTGCGA, the binding signal is 8.9 upbm affinity estimate (log intensity, higher = more binding, comparable within an allelic series) in [1]; 7.96 upbm affinity estimate (log intensity, higher = more binding, comparable within an allelic series) in [25]; 8.17 upbm affinity estimate (log intensity, higher = more binding, comparable within an allelic series) in experiment [26]; 8.92 upbm affinity estimate (log intensity, higher = more binding, comparable within an allelic series) in experiment [23].
CCTACGGA: the binding signal in experiment [1] was 8.68 upbm affinity estimate (log intensity, higher = more binding, comparable within an allelic series); in experiment [27] it was 9.05 upbm affinity estimate (log intensity, higher = more binding, comparable within an allelic series); in [14], 7.04 upbm affinity estimate (log intensity, higher = more binding, comparable within an allelic series); in [17], 7.2 upbm affinity estimate (log intensity, higher = more binding, comparable within an allelic series); in experiment [22], 7.03 upbm affinity estimate (log intensity, higher = more binding, comparable within an allelic series); in experiment [23], 8.68 upbm affinity estimate (log intensity, higher = more binding, comparable within an allelic series). In addition, the binding signal in [28] is 8.95 upbm affinity estimate (log intensity, higher = more binding, comparable within an allelic series).
CGCACTTA: the binding signal in [1] is 12.6 upbm affinity estimate (log intensity, higher = more binding, comparable within an allelic series); in experiment [29], 11.8 upbm affinity estimate (log intensity, higher = more binding, comparable within an allelic series); in [30], 8.31 upbm affinity estimate (log intensity, higher = more binding, comparable within an allelic series); in experiment [31], 13.5 upbm affinity estimate (log intensity, higher = more binding, comparable within an allelic series); in [32], 12.9 upbm affinity estimate (log intensity, higher = more binding, comparable within an allelic series); in experiment [33], 10.9 upbm affinity estimate (log intensity, higher = more binding, comparable within an allelic series). Besides, the binding signal in experiment [20] is 12.6 upbm affinity estimate (log intensity, higher = more binding, comparable within an allelic series); in [34] it was 8.83 upbm affinity estimate (log intensity, higher = more binding, comparable within an allelic series); in experiment [23], 12.5 upbm affinity estimate (log intensity, higher = more binding, comparable within an allelic series); in experiment [24] it was 12.7 upbm affinity estimate (log intensity, higher = more binding, comparable within an allelic series).

The values are drawn from publication PMC11006913.
